Results: PubChem BioAssay (NCI)
This is part of a sample that, as a whole, favours compounds with a hit. Of some 79,000 tested, about 15% had one in any assay. The source made the active and inactive calls. No stated cut-off is given here; in the data, active means growth inhibition above about 70%; inactive means the rest. Where a SMILES comes first, the peptide text is derived from it. [ ]: non-standard residue; d: D form. The star is where a group is joined. Cbz = O=C(OCc1ccccc1)*; Nva = CCC[CH](N)C(=O)O

Experiments:
[1] = NCI Yeast Anticancer Drug Screen. Data for the rad50 strain (AID 155);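 further: 0% = growth of vehicle-only cultures of the same strain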; conditions: S. cerevisiae rad50 strain growth inhibition; at 50.0 µM; active compounds read high
In short: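 Relative growth inhibition (compound vs vehicle) was measured in yeast with a defined repair-gene alteration.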

[2] = NCI Yeast Anticancer Drug Screen. Data for the mec2-1 strain (AID 157); conditions: S. cerevisiae mec2-1 strain, at 50.0 µM, active compounds read high
In short: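 Growth inhibition is read against vehicle-treated controls after compound exposure of the mec2-1 yeast strain, which is defective in DNA damage repair or cell cycle control.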

[3] = NCI Yeast Anticancer Drug Screen. Data for the sgs1 mgt1 strain (AID 161);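 further: 0% = growth of cultures given vehicle only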; conditions: S. cerevisiae sgs1 mgt1 strain, at 50.0 µM, active compounds read high
In short: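 Percent growth inhibition was derived by comparing compound-exposed mutant yeast with vehicle-exposed cultures. The strain carries alterations in DNA damage repair.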

[4] = NCI Yeast Anticancer Drug Screen. Data for the cln2 rad14 strain (AID 165);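 further: 0% = growth equal to vehicle treated cultures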; conditions: S. cerevisiae cln2 rad14 strain, at 50.0 µM, active compounds read high
In short: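 Growth inhibition, relative to vehicle-treated controls, is the read-out. The test organism is a yeast strain with defined genetic alterations, cln2 rad14.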

[5] = NCI Yeast Anticancer Drug Screen. Data for the bub3 strain (AID 167); conditions: S. cerevisiae bub3 mutant strain, at 50.0 µM, active compounds read high
In short: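 Screening used yeast with an engineered genetic alteration affecting cell cycle control. Compound-exposed cultures were compared with vehicle cultures, and reduced growth was taken as inhibition.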

[6] = NCI Yeast Anticancer Drug Screen. Data for the mlh1 rad18 strain (AID 175); conditions: S. cerevisiae mlh1 rad18 strain growth inhibition; at 50.0 µM; active compounds read high
In short: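 Cells of a genetically altered yeast strain, deficient in DNA damage repair, were treated with compound. Their growth was then compared with that of vehicle-treated cultures to give inhibition.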

Measured: growth inhibition

N#Cc1ccc[n+](Cc2c(Cl)cccc2Cl)c1
inactive: [1] 6.6% | [2] 28.9% | [3] 23.2% | [4] 5.8% | [5] 20.6% | [6] 44.1%

c1ccc2c(c1)cnc1c3ccccc3ccc21
inactive: [1] 10.1% | [2] -7.85% | [3] -8.6% | [4] -21.9% | [5] 6.85% | [6] -0.5%

O=C(Nc1ccc(Cc2ccc(NC(=O)Nc3nc4ccccc4s3)cc2)cc1)Nc1nc2ccccc2s1
inactive: [1] -5.15% | [2] -17.4% | [3] -2.25% | [4] 19.2% | [5] 21.6% | [6] -4.5%

COc1ccc2c(c1)OC1c3ccccc3OCC21 (stereo not given)
inactive: [1] 26.1% | [2] 11.6% | [3] 15.8% | [4] 12.3% | [5] 27.9% | [6] 30.2%

O=C(c1ccccc1)C1CCC(C(=O)c2ccccc2)C1=O (stereo not given)
inactive: [1] 15.8% | [2] 14.3% | [3] -8% | [4] 17.9% | [5] 7.3% | [6] -17.2%

COC(=O)/C=C/c1cc2c(cc1-c1c(C(=O)O)cc(OC)c(OC)c1OC)OCO2
inactive: [1] -11.2% | [2] -0.55% | [3] -18.8% | [4] -3.4% | [5] -28.4% | [6] -8.05%

COc1ccc(-c2oc(/C=N/NC(N)=S)c([N+](=O)[O-])c2-c2ccc(OC)c(OC)c2)cc1OC
inactive: [1] 44.6% | [2] 22.8% | [3] 44% | [4] 24.4% | [5] 28.9% | [6] 34.6%

O=[N+]([O-])c1ccc(NN=C2CN3CCN(C2)c2ccccc23)c([N+](=O)[O-])c1
inactive: [1] 35.4% | [2] 20.1% | [3] 59.8% | [4] 40.8% | [5] 40.6% | [6] 35.1%

O=C(/C=C/c1c(-c2ccccc2)[nH]c2ccccc12)c1cccc([N+](=O)[O-])c1
inactive: [1] 43% | [2] 17.1% | [3] 42% | [4] 20.9% | [5] 19.9% | [6] 36.2%

CCCCCCCCOC(=O)C(C)OC(C)=O (stereo not given)
inactive: [1] 17.2% | [2] 2.05% | [3] 2.3% | [4] 13.8% | [5] 12.3% | [6] 12.1%

O=[N+]([O-])c1ccc2c(c1)nc(-c1ccccn1)n2CCc1ccncc1
inactive: [5] 56.2%
active: [1] 95.2% | [2] 98.7% | [3] 99% | [4] 87% | [6] 99.2%

Cc1ccc2c(N(C)C)cc(N(C)C)nc2c1C
inactive: [1] -0.15% | [2] 4.4% | [3] -9.2% | [4] -48% | [5] -1.1% | [6] 15.5%

Cc1cc(Cl)ccc1NC(=O)C(=O)C(C(=O)c1ccccc1)C1OC(=O)c2ccccc21 (stereo not given)
inactive: [1] 20.9% | [2] -7.45% | [3] 14.2% | [4] 14.6% | [5] -3.25% | [6] -9.75%

CCCC1OCC(CC)([N+](=O)[O-])CO1 (stereo not given)
inactive: [1] 19.6% | [2] 15.7% | [3] 18.1% | [4] 9.3% | [5] -0.85% | [6] -5.7%

CCOC(=O)C(c1ccccc1)C(C)c1ccccc1 (stereo not given)
inactive: [1] -7.5% | [2] -0.4% | [3] 1.85% | [4] 1.9% | [5] -11.3% | [6] -12.2%

CCCC(NC(=O)OCc1ccccc1)C(=O)NC(Cc1ccccc1)C(N)=O (stereo not given) (Cbz-[Nva]-Phe-NH2; configuration not given here)
inactive: [1] -6% | [2] -0.9% | [3] -3.45% | [4] -34.2% | [5] -5.5% | [6] 0.45%

CCN(CC)CCNc1ccc(OC)c2sc3ccccc3c(=O)c12
inactive: [1] 53.6% | [2] 25.4% | [3] 20.9% | [4] -7.85% | [5] 40.4% | [6] 24.6%

COC(=O)N/N=C(/Cc1occc(=O)c1O)C(=O)Nc1ccc([N+](=O)[O-])cc1[N+](=O)[O-]
inactive: [1] -11.1% | [2] -12.9% | [3] -26.4% | [4] 3.3% | [5] 5.25% | [6] 8.1%

CCCCCSc1ncnc2c1ncn2CO
inactive: [1] 0.9% | [2] 18.1% | [3] 7.45% | [4] 9.75% | [5] 42.7% | [6] 3.6%

CC1CC(C)SC(C)S1 (stereo not given)
inactive: [1] -30.6% | [2] -7.95% | [3] -10.1% | [4] -87.4% | [5] -2.7% | [6] -14.8%
